Compounds without any hit were thinned out: in the full panel of roughly 83,000, 20% have a hit.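 48-hour exposure, single concentration, 96-well plates; percent growth endpoint where 0 means no net growth. Active: below 10.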 Unmarked numbers belong to inactive results. Active and inactive are the calls of the source.

Some test systems named below: T-47D breast; BT-549 breast; MDA-MB-435 melanoma; SW-620 colon; MCF7 breast; HCT-116 colon; HCC-2998 colon; KM12 colon.
Assay in all cases: NCI-60 one-dose screen, 48 h (100 = growth as untreated, 0 = no growth, -100 = all killed)
Conditions in all cases: 10 µM unless noted

`N#Cc1c(-c2ccc(Cl)cc2)nc(N=Nc2c(O)[nH]c3ccc(Cl)cc23)nc1N1CCOCC1`: the growth is 99.8% in the test with T-47D breast; 92.1% in the test with BT-549 breast; 97.5% in the test with MDA-MB-435 melanoma; 91.8% with SW-620 colon; 97.9% in the test with MCF7 breast; 93.2% in the test with HCT-116 colon. In addition, the growth was 96.3% with HCC-2998 colon and 101% with KM12 colon.
For `COc1ccc(-n2nc(C)c3c(Nc4ccc(NC(=O)Nc5c(Cl)cccc5Cl)cc4)ncnc32)cc1`, the growth is 40% in the test with T-47D breast; 57.9% in the test with BT-549 breast; 49.1% in the test on MDA-MB-435 melanoma; 48.6% with SW-620 colon; 58.5% with MCF7 breast; 25% in the test with HCT-116 colon. Further, the growth in the test with HCC-2998 colon was 51%; with KM12 colon it was 18%.
`c1ccc(CCNc2ncnc3[nH]ncc23)cc1`: the growth in the test on T-47D breast is 79.3%; with BT-549 breast, 97.7%; with MDA-MB-435 melanoma, 112%; with SW-620 colon it was 113%; in the test on MCF7 breast it was 130%; in the test on HCT-116 colon, 98.3%. In addition, the growth in the test with HCC-2998 colon was 115%; with KM12 colon it was 109%.
Turning to `COC(=O)c1ccc(Cn2cnc3c(N)ncnc32)cc1`, the growth in the test on T-47D breast was 106%; in the test on BT-549 breast, 119%; with MDA-MB-435 melanoma, 123%; in the test on SW-620 colon, 109%; in the test on MCF7 breast, 98.3%; in the test with HCT-116 colon, 104%. For the same molecule, the growth in the test on HCC-2998 colon was 105%; in the test with KM12 colon it was 117%.
On to `Cc1[nH]c(-c2cc(N)ccc2Cl)c2c1C(=O)CCCC2`, for which the growth was 19.8% with T-47D breast; 49.8% with BT-549 breast; 15.5% in the test with MDA-MB-435 melanoma; 64.6% in the test on SW-620 colon; 12.8% in the test with MCF7 breast; 29.4% in the test on HCT-116 colon. The growth in the test with HCC-2998 colon is 33.5%; with KM12 colon, 32.6%.
`O=[N+]([O-])c1ccc2c(c1)Cc1cc(F)ccc1-2`: the growth was 94.4% in the test with T-47D breast; 105% in the test with BT-549 breast; 96.9% with MDA-MB-435 melanoma; 96.3% with SW-620 colon; 84.4% in the test with MCF7 breast; 102% with HCT-116 colon. Moreover, the growth in the test on HCC-2998 colon is 102%; with KM12 colon it was 109%.
Turning to `O=C(CN1CCCCC1)Nc1ccc2oc(=O)ccc2c1`, the growth in the test with T-47D breast was 103%; in the test on BT-549 breast, 107%; in the test with MDA-MB-435 melanoma, 113%; in the test with SW-620 colon, 97.9%; with MCF7 breast, 96%; in the test with HCT-116 colon, 101%. The growth in the test on HCC-2998 colon is 110%; in the test on KM12 colon, 104%.
On to `Cn1cc(C(=O)c2nc(-c3c[nH]c4ccc(Br)cc34)no2)c2cc(F)ccc21`, for which the growth was 89.7% in the test with T-47D breast; 95.7% in the test on BT-549 breast; 100% in the test with MDA-MB-435 melanoma; 95.3% with SW-620 colon; 82.1% in the test with MCF7 breast; 104% in the test with HCT-116 colon. Moreover, the growth is 97.5% in the test with HCC-2998 colon and 96.3% in the test on KM12 colon.
Consider `COc1ccc(/C=C/c2nc(-c3n[nH]c(=O)n3-c3ccccc3)c3ccccc3n2)cc1`, for which the growth is 89.3% in the test on T-47D breast; 111% in the test with BT-549 breast; 99.4% in the test with MDA-MB-435 melanoma; 89.6% in the test with SW-620 colon; 90.6% with MCF7 breast; 104% in the test on HCT-116 colon. In addition, the values for the growth in the test with HCC-2998 colon and in the test with KM12 colon were 112% and 94.2%, respectively.
For `O=C(Cn1cccc(Nc2ccccc2)c1=O)Nc1ccccc1`, the growth was 93.9% with T-47D breast; 106% in the test on BT-549 breast; 97.3% in the test with MDA-MB-435 melanoma; 102% in the test with SW-620 colon; 96.1% in the test on MCF7 breast; 98.6% with HCT-116 colon. Further, the values for the growth in the test on HCC-2998 colon and in the test on KM12 colon were 109% and 110%, respectively.
On to `O=C1C=C(OCC=C(Cl)Cl)C(=O)c2ccccc21`, for which the growth with T-47D breast is 38.9%; in the test with BT-549 breast it was 78.6%; with MDA-MB-435 melanoma, -55.7% (active); in the test on SW-620 colon it was 78.3%; with MCF7 breast, 26.6%; in the test on HCT-116 colon, 21.8%. The growth was 112% in the test with HCC-2998 colon and 91% in the test on KM12 colon.
On to `O=C(/C=C/c1cccc([N+](=O)[O-])c1)c1ccc(O)c(CN2CCN(c3cc4c(cc3F)c(=O)c(C(=O)O)cn4C3CC3)CC2)c1`, for which the growth in the test on T-47D breast is 10.9%; in the test on BT-549 breast, 6.04% (active); with MDA-MB-435 melanoma, 11.2%; in the test with SW-620 colon, -43% (active); in the test with MCF7 breast it was 1.85% (active); in the test on HCT-116 colon, -59.5% (active). Further, the growth in the test with HCC-2998 colon is 35.5%; with KM12 colon, -12.2% (active).
For `OC(c1cc2cc(Cl)c(Cl)cc2c2cc(C(F)(F)F)ccc12)C1CCCCN1` (stereo not drawn), the growth was -78.6% (active) in the test with T-47D breast; 76.4% with BT-549 breast; -73.9% (active) with MDA-MB-435 melanoma; -74% (active) in the test on SW-620 colon; -87.3% (active) with MCF7 breast; -87.3% (active) in the test with HCT-116 colon. In addition, the growth was -80.9% (active) in the test with HCC-2998 colon and -91.1% (active) in the test on KM12 colon.
In the case of `OCC(O)c1nc2ccc3[nH]ncc3c2c2c1CCCC2` (stereo not drawn), the growth is 14% with T-47D breast; -24.6% (active) with BT-549 breast; 17.4% with MDA-MB-435 melanoma; 3.04% (active) in the test with SW-620 colon; 8.02% (active) with MCF7 breast; 1.98% (active) in the test on HCT-116 colon. Moreover, the values for the growth in the test with HCC-2998 colon and in the test with KM12 colon were 29.5% and 4.4% (active), respectively.
Turning to `Oc1cccc2ccc(N/N=C/c3cc(CN4CCOCC4)c(O)c4ncccc34)nc12`, the growth is 26.9% in the test on T-47D breast; 18.4% with BT-549 breast; 23.8% with MDA-MB-435 melanoma; 26.2% in the test with SW-620 colon; 18.6% in the test on MCF7 breast; 23.5% with HCT-116 colon. In addition, the growth with HCC-2998 colon is 26.6%; in the test with KM12 colon it was 13.7%.
Turning to `Cc1[nH]c(-c2ccc3cc[nH]c3c2)c2c1C(=O)CCCC2`, the growth in the test with T-47D breast was 32.1%; in the test on BT-549 breast, 68.3%; in the test on MDA-MB-435 melanoma it was 25.2%; in the test on SW-620 colon, 73.9%; in the test on MCF7 breast, 19.5%; in the test with HCT-116 colon, 38.9%. In addition, the growth in the test on HCC-2998 colon was 57.7%; in the test on KM12 colon it was 47.8%.

(Values after PubChem BioAssay (NCI).)
